Laboratory results reported in PubChem BioAssay AID624491 (Broad Institute, 2012).
The campaign covered roughly 1,800 compounds. About 1,400 (78%) were called active. Roughly 2% stayed inconclusive and do not appear here.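 How the source made its calls: active means fitted curve crossing a set activation limit at or below the highest valid dose tested; inconclusive means flat fit at 30 to 70% activation, or poor fit; inactive means the rest, including signal decreases.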 The set was probably picked from earlier hits. Not all results are given here. Where a call stands in place of a potency, no number is given. Potency and affinity values are given separately.

Experiment: N-linked glycosylation inhibitors, luciferase reporter, dose response, D54 ERlucT cells, luminescence, cherry-picks (AID 624491);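 further: signal gain reflects blocked N-linked glycosylation of a luciferase reporter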
Details: 24 h, 100% = twice neutral-control luminescence; series mostly up to 19.5 µM

SMILES | activation (NLG inhibition)
O=c1cc(N=Nc2ccc(Cl)cc2)[nH]c(=O)[nH]1 | inactive
CCCCCCCCn1c2c(c(=N)c3c1CCC3)CCCC2 | inactive
CCOC(=O)c1ccc(-c2ccc(/C=N/NC(=O)CN(c3cccc(C)c3)S(C)(=O)=O)o2)cc1 | inactive
O=C(N/N=C\c1ccc([N+](=O)[O-])o1)c1cncc(Br)c1 | inactive
CC1c2cc3c(cc2CCN1C(=O)c1ccc(Br)cc1)OCCCO3 (stereo not given) | inactive
COc1cc2c(cc1OC)C(C)N(C(=O)Nc1ccccc1)CC2 (stereo not given) | inactive
Nc1nonc1-c1nc2ccccc2n1Cc1ccccc1 | inactive
Nc1nonc1-c1nc2ccccc2n1CC(=O)N/N=C\c1ccc(-c2ccc(Cl)cc2)o1 | inactive
CCOc1cccc2sc(Nc3nc4ccc(NC(C)=O)cc4s3)nc12 | inactive
Oc1ccc(NCc2ccccc2OCc2ccccc2)cc1 | inactive
CCc1cccc(CC)c1NC(=O)CN1C2CCCC1CC(NC(=O)Nc1cccc(OC)c1)C2 (stereo not given) | inactive
Cc1cc(NCCCN(C)C)n2c(nc3ccccc32)c1C#N | inactive
CC1Cc2ccccc2N1C(=O)CSc1nn2c(=O)c(C(C)(C)C)nnc2s1 (stereo not given) | inactive
COc1ccc(OC)c(N(CC(=O)Nc2cccnc2)S(=O)(=O)c2ccc(C)cc2)c1 | inactive
COCC(=O)OC/C(O)=C(\C#N)c1nc2ccccc2[nH]1 | inactive
CC(C)Oc1ccc(C(=O)Nc2ccc3c(c2)n(C)c(=O)n3C)cc1 | inactive
O=C(Nc1ccc(N2CCCC2)c(Cl)c1)c1ccc([N+](=O)[O-])o1 | inactive
O=C(NC1CCCC(C(F)(F)F)C1)c1ccc([N+](=O)[O-])o1 (stereo not given) | inactive
O=C(Nc1cccc2ccccc12)c1ccc([N+](=O)[O-])o1 | inactive
O=C(Nc1nc2ccccc2s1)c1ccc([N+](=O)[O-])o1 | inactive
CCn1cc([N+](=O)[O-])c(C(=O)Nc2nc(-c3ccc(C)c(C)c3)c(C)s2)n1 | inactive
O=C(NC(=S)Nc1cccc(S(=O)(=O)NC2=NCCC2)c1)c1cc(-c2ccco2)nc2ccccc12 | inactive
COc1ccc(/C=C2\COc3ccccc3C2=O)cc1OC | inactive
C[C@H](CO)N1C[C@H](C)[C@@H](CN(C)Cc2ccccc2)Oc2ccc(NC(=O)CCCCCC(=O)Nc3ccccc3N)cc2C1=O | inactive
O=C(NC1CCCCC1)C(c1cccnc1)N(C(=O)CCl)c1cccc(Cl)c1 (stereo not given) | inactive
COc1ccc(N(C(=O)CCl)C(C(=O)NC2CCCCC2)c2cccnc2)cc1 (stereo not given) | inactive
CC(=O)Cn1ncc(Br)c(Br)c1=O | inactive

SMILES | activation (NLG inhibition)
CCN1/C(=C/c2sc(-c3ccccc3C)c[n+]2C)Sc2ccccc21 | inactive
CCOC(=O)c1c(NC(=O)CCl)sc(C(=O)N(CC)CC)c1C | inactive
COc1ccc(C(=O)/C=C/Sc2nc3ccccc3o2)cc1 | inactive
CCOc1ccc(N(C)S(=O)(=O)c2ccc(-c3cc(C)no3)s2)cc1 | inactive
Cc1cccc(N(C)S(=O)(=O)c2ccc(-c3cc(C)no3)s2)c1 | inactive
O=C1c2ccccc2-c2n[nH]c(=O)c3ccc(N4CCCCC4)c1c23 | inactive
CCn1ncc(C2=NOC(C(=O)NCc3ccc(Cl)cc3)C2)c1C (stereo not given) | inactive
COc1cc(C2=NOC(C(=O)NCc3ccc(F)cc3)C2)cc(OC)c1OC (stereo not given) | inactive
O=C(NCc1ccc(OC(F)(F)F)cc1)C1CC(c2ccc(C(F)(F)F)cc2)=NO1 (stereo not given) | inactive
COc1cccc(S(=O)(=O)Nc2ccc3c(c2)[C@@H]2C[C@@H](CC(=O)NCc4ccc(Cl)cc4)O[C@@H](CO)[C@@H]2O3)c1 | inactive
COc1cc(-c2cc(-c3ccc(O)cc3)nc(N)c2C#N)ccc1O | inactive
COc1ccccc1-c1cc(NC=O)c2ncc(-c3cccc(C(C)=O)c3)n2c1 | inactive
COC(=O)c1cccc(NS(=O)(=O)c2ccc(OC)cc2)c1C | inactive
O=C(CC1Sc2ccccc2NC1=O)NNc1cccc(Cl)c1Cl (stereo not given) | inactive
Cc1c(O)cc2c(c1O)C(=O)CC(c1ccccc1)O2 (stereo not given) | inactive
CCc1nc(SCC(=O)c2ccc3c(c2)OCCO3)c2ccccc2n1 | inactive
Cc1ccc(C(C)C)c(OCc2nnc(SCC(=O)Nc3ncc(C)s3)n2C)c1 | inactive
COc1ccc(/C=C2\N=C(c3ccccc3Cl)NC2=O)cc1 | inactive
CCc1ccc(OCC(=O)Nc2ccncc2)c(Br)c1 | inactive
O=C(/C=C/c1cccnc1)c1ccc([N+](=O)[O-])cc1 | inactive
NC1=NC(c2ccc(Cl)cc2)C(C(=O)c2ccccc2)N1 (stereo not given) | inactive
COc1ccc(S(=O)(=O)Nc2cccc3ccc(O)cc23)cc1 | inactive
O=C(CCN1C(=O)/C(=C\c2ccccc2)SC1=S)N1CCCCC1 | inactive
Cc1ccc(CNC(=O)Cc2ccc(-n3c(=O)[nH]c4ccsc4c3=O)cc2)cc1 | inactive
CCOc1ccc(-n2c(C)cc(C(=O)CCl)c2C)cc1 | inactive
COC(=O)c1c(NC(=O)CN2C(=O)NC3(CCC(C)CC3)C2=O)sc2c1CCC2 (stereo not given) | inactive
COC(=O)CNC(c1ccccc1Cl)c1cc(Br)ccc1NC(=O)CCN1CCOCC1 (stereo not given) | inactive

SMILES | activation (NLG inhibition)
COc1ccc(CC(=O)Nc2ccc(-c3ccc4nnc(C)n4n3)cc2)cc1OC | inactive
N#CCC(CNc1ncc(C(F)(F)F)cc1Cl)OC(=O)c1ccc(Cl)cc1Cl (stereo not given) | inactive
Cc1cccn2c(=O)c3cc(C(=O)N4CCCCC4)sc3nc12 | inactive
COc1ccc(-c2oc3cc(O)c(OC)c(O)c3c(=O)c2OC)cc1 | inactive
Cc1cccc(N2C(=O)CC(N3CCN(C(=O)c4ccccc4)CC3)C2=O)c1 (stereo not given) | inactive
CC1=C(n2ccnc2)CCC1=O | inactive
O=C1CCCC2=C1C(c1ccc(Cl)cc1)n1c(s/c(=C\c3ccc4ccncc4c3)c1=O)=N2 (stereo not given) | inactive
O=c1cc(N2CCN(c3ccccc3Cl)CC2)[nH]c(=O)n1Cc1ccc(F)cc1 | inactive
Nc1c(N(CCC2=CCCCC2)C(=O)COc2ccc(F)cc2)c(=O)[nH]c(=O)n1Cc1ccccc1 | inactive
O=C(N/N=C/c1ccc2c(c1)OCO2)c1cccc2ccccc12 | inactive
CC(C)(C)c1ccc(C(=O)NNC(=O)c2cccc(Br)c2)cc1 | inactive
COc1cccc(/C=N/NC(=O)c2[nH]nc3c2CCc2ccccc2-3)c1 | inactive
COc1ccc(/C=C/C(=O)c2c(O)cc(OC)cc2OC)cc1 | inactive
COc1ccc(NC(=O)c2cnc(SC)nc2)cc1 | inactive
COc1ccc(/C=C/C(=O)c2ccc3c4c(cccc24)CC3)cc1OC | inactive
CCN(CC)Cc1cc(Nc2c3ccccc3nc3c4ccccc4n(C)c23)cc(CN(CC)CC)c1O | inactive
CCOC(=O)c1[nH]c(C)c(C(=O)Nc2cc(Cl)ccc2C)c1C | inactive
CCOC(=O)c1c(C)[nH]c(-c2csc(N)n2)c1C | inactive
CCOC(=O)c1[nH]c(COC(=O)CCOc2ccccc2OC)c(C(=O)OCC)c1C | inactive
CCN(CC)c1ccc(C(=O)n2cnc3ccccc32)cc1 | inactive
CC(=O)N1c2ccccc2C(=O)C1N(C)c1ccc(C)cc1 (stereo not given) | inactive
COCCNc1nc(-c2ccccc2CO)c2sc(-c3ccccc3)cc2n1 | inactive
CCOC(=O)c1ccc(-n2cccc2/C=C2\NC(=O)NC2=O)cc1 | inactive
O=C(N/N=C\c1cccnc1)c1cc(-c2ccccc2)nc2c(Cl)cccc12 | inactive
O=C(/C=C/c1ccc([N+](=O)[O-])s1)N1CCCCC1 | inactive
CCN(c1ccccc1)S(=O)(=O)c1ccc(C(=O)NC2CCN(Cc3ccccc3)CC2)cc1 | inactive
Cc1nnc2n(c1=O)N=C(c1ccc(Cl)cc1)CS2 | inactive

SMILES | activation (NLG inhibition)
O=C(CN1C2=NCCCN2c2ccccc21)c1ccc([N+](=O)[O-])cc1 | inactive
CC(C)(C)S(=O)N1Cc2cc(C(=O)NCC(F)(F)F)nc(-c3cccc(-c4cccc(F)c4)c3)c2[C@@H]1CCO (stereo not given in full) | inactive
Cc1cnc(C(=O)OCC(=O)NC2CCCCCCC2)cn1 | inactive
Cc1ccc(-c2nn(-c3ccccc3)cc2NC(=O)CCl)cc1 | inactive
COc1ccccc1NC(=O)Cn1nnc(-c2ccccc2NC(=O)c2ccco2)n1 | inactive
CCc1cccc(NC(=O)CN2C(=O)NC3(CCCCCCC3)C2=O)c1 | inactive
O=C(CN1C(=O)NC2(CCCCC2)C1=O)Nc1ccc2c(c1)CCC2 | inactive
Cc1ccc(C)c(N2CCN(S(=O)(=O)c3ccc(-c4ccc(=O)[nH]n4)o3)CC2)c1 | inactive
Cn1cnc([N+](=O)[O-])c1Oc1ccc2ccccc2c1 | inactive
CCn1c(=O)cc(C(=O)OC)sc1=Nc1ccc(F)c(F)c1 | inactive
O=C1c2cccc3c([N+](=O)[O-])ccc(c23)C(=O)N1CC1CCCO1 (stereo not given) | inactive
O=c1cc(-c2ccccc2)[nH]n1-c1nc2ccccc2[nH]1 | inactive
Nc1cc2c(cc1Br)-c1c(C(=O)O)cccc1C2O (stereo not given) | inactive
CO/N=C/c1ccc(OC)c(Oc2nc(OC)cc(OC)n2)c1 | inactive
O=C(COc1ccc(/C=N/NC(=O)c2cc3ccccc3o2)cc1Br)Nc1ccccc1 | inactive
CCCCCC[n+]1ccccc1/C=C/c1ccc(N(C)C)cc1 | inactive
CCC1=Nc2cc(C(=O)NCc3ccco3)ccc2Sc2ccc(Cl)cc21 | inactive
Cc1nnc2ccc(-c3ccc(NC(=O)c4ccco4)cc3)nn12 | inactive
O=C(COc1ccc(/C=N/NC(=O)c2cc3ccccc3o2)cc1Cl)Nc1ccccc1 | inactive
CC(=O)c1ccc(Nc2c3c(nc4ccccc24)CCCC3)cc1 | inactive
COc1ccc(NC(=O)CSc2nc3ccsc3c(=O)n2Cc2ccccn2)c(OC)c1 | inactive
COc1cc(Nc2c3ccccc3nc3ccccc23)cc(OC)c1OC | inactive
CCn1cc2nc(SCC(=O)Nc3ccc(OC)cc3OC)n(Cc3ccc(OC)cc3)c(=O)c2n1 | inactive
COC(=O)c1cccc(Nc2c3c(nc4ccccc24)CCC3)c1 | inactive
